VDR inhibitor: vitamin D3 receptor (human) inhibition | P11473 | VDR-SRC2-3 peptide fluorescence polarization, 2 h | Potency, µM, for inactives: max response, negative = inhibition, most hits filed as inhibitors | actives 0.93% (n = 400,000) | AID 504847; also: % is scaled to controls: 0 for no effect and ±100 for the full control effect
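After 23 nl compound addition and a short centrifugation, plates sat for 2 hours at ambient temperature; polarization of fluorescence then indicated loss of VDR binding to peptide SRC2-3.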
HP1b binding inh: HP1-beta chromodomain-methylated histone interaction inhibition. AlphaScreen HP1-beta / biotin-H3K9me3 peptide binding. Potency, µM (doses to about 114 µM), for inactives: top-dose activity change, negative = inhibition, actives largely listed as inhibitors. actives 0.56% (n = 390,000). AID 540317; also: nearly all actives have a fitted effect of over 70% in size
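HP1-beta protein (50 nM final) preincubated 30 min at room temperature with biotinylated H3(1-18)K9me3 peptide (50 nM) in PBS pH 7.4, 0.01% Tween-20, then compound added for 30 min. AlphaScreen streptavidin donor/nickel chelate acceptor beads (10 ug/mL final), 30 min dark, luminescence read.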
JMJD2A Tudor inh: JMJD2A Tudor domain (human) inhibition. Potency, µM (series often up to 114 µM), for inactives: at the highest dose activity change, negative = inhibition, usual class: inhibitors. O75164. actives 4.4% (n = 390,000). AlphaScreen JMJD2A-Tudor / H3K4me3 peptide binding; also: % is scaled to controls: 0 for no effect and ±100 for the full control effect; nearly all actives have a fitted effect of over 50% in size
G9a block: inhibitors of human histone lysine methyltransferase G9a | AID 504332 | Potency, µM (top dose mostly 102 µM), inactives show at the top dose activity, negative = inhibition, hits mostly inhibitors | G9a H3K9 monomethylation, AlphaScreen, 2 h | actives 8.8% (n = 350,000); also: % is scaled to controls: 0 for no effect and ±100 for the full control effect; nearly all actives have a fitted effect of over 75% in size
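G9a (20 nM) was preincubated 15 min with compound, then reacted 2 h at room temperature with 500 nM biotin-H3K9 peptide and 20 µM SAM. Monomethyl-H3K9 detected by AlphaScreen using anti-H3K9me1 antibody.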
PLK1 PBD inh: PLK1 (human) polo-box domain binding inhibition. P53350. Plk1 PBD binding of FITC phosphopeptide, fluorescence polarization. Potency, µM, without a hit: max response, negative = inhibition, most hits filed as inhibitors. actives 2.8% (n = 360,000); also: series mostly up to about 57 µM; % is scaled to controls: 0 for no effect and ±100 for the full control effect; nearly all actives have a fitted effect of over 65% in size
BAZ2B inh: BAZ2B (human) inhibition. AlphaScreen BAZ2B-H3K14Ac peptide displacement. Potency, µM (titrated, usually from 114 µM), inactives show at the highest dose activity change, negative = inhibition, hits mostly inhibitors. actives 4.4% (n = 360,000); also: % is scaled to controls: 0 for no effect and ±100 for the full control effect; nearly all actives have a fitted effect of over 60% in size
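BAZ2B (50 nM) with biotin-H3(5-23)K14Ac peptide (50 nM) in PBS pH 7.4, 0.01% Tween-20, preformed 30 min, then compound 30 min at room temperature; top concentration 110uM. AlphaScreen streptavidin donor/nickel chelate acceptor beads (10 ug/mL final), 20 min dark, signal read.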
* hit, by the source's call; ! = not active in a repeat; [ ] = remark or other dose. Only some compounds are listed: those with a hit (about 11% of all), similar ones and a draw of the others. Calls follow the shape of the dose curve; as a rule, active = well fitted curve in the direction sought with a large enough effect; inconclusive = small, poorly fitted or top-dose-only effect, or another doubt; inactive = no such curve, though single readings can be large; an effect the other way counts as inactive or inconclusive. Potency is read from the fitted curve at half-maximal effect.

`COc1cccc(/C=C2\SC(=S)N(N3CCOCC3)C2=O)c1OC` gave VDR inhibitor -13%, HP1b binding inh inconclusive, JMJD2A Tudor inh inconclusive, G9a block inconclusive, PLK1 PBD inh -3% and BAZ2B inh 18µM*.
For CCC(NC(=O)Nc1cccc(C)c1)c1c(-n2cccc2)sc2c1CCN(C)C2 (stereo not given) the results were VDR inhibitor 20%, HP1b binding inh 3%, JMJD2A Tudor inh inconclusive, G9a block -31%[59 µM] and BAZ2B inh -38%.
For CN=C1NC(C)(C)C2CCC(C)(CC2)S1 the results were VDR inhibitor 15%, HP1b binding inh 8%[57 µM], JMJD2A Tudor inh -4% and PLK1 PBD inh 2%.
For Cc1cc(C)c2nc(-c3ccccn3)cc(C(=O)Nc3ccc(S(=O)(=O)Nc4onc(C)c4C)cc3)c2c1 the results were VDR inhibitor -7%, HP1b binding inh 50µM*, JMJD2A Tudor inh 56µM*, G9a block 13µM*, PLK1 PBD inh 6.7µM* and BAZ2B inh 35µM*.
`COc1ccccc1-n1c(SCC(=O)c2ccc(O)cc2O)nc2cc([N+](=O)[O-])ccc21` gave VDR inhibitor -4%, HP1b binding inh -17%, JMJD2A Tudor inh 25µM*, G9a block inconclusive, PLK1 PBD inh -15% and BAZ2B inh inconclusive.
NC(=S)NNC(=S)Nc1ccccc1 was read as VDR inhibitor inconclusive, HP1b binding inh inconclusive, JMJD2A Tudor inh -26%, G9a block 10µM*, PLK1 PBD inh inconclusive and BAZ2B inh -16%.
Screening COc1ccccc1CNC1CCN(Cc2ccccc2)CC1 returned VDR inhibitor -7%, HP1b binding inh 34%, JMJD2A Tudor inh -9%, G9a block inconclusive, PLK1 PBD inh -10% and BAZ2B inh 3%.
Screening COc1ccc(N(CC(=O)N2CCCCCC2)S(=O)(=O)c2ccccc2[N+](=O)[O-])c(OC)c1 returned VDR inhibitor 10%, HP1b binding inh -14%, JMJD2A Tudor inh -27%, G9a block -72%, PLK1 PBD inh -5% and BAZ2B inh -26%.
Cn1cnnc1SCc1ccc(C#N)cc1Cl was read as VDR inhibitor -4%, HP1b binding inh 15%, JMJD2A Tudor inh -10%, G9a block -4%, PLK1 PBD inh -7% and BAZ2B inh 3%.
`COc1ccc(/C=C(\NC(=O)c2ccccc2)C(=O)OCC2CCCN3CCCCC23)cc1OC` (stereo not given) gave VDR inhibitor -12%, HP1b binding inh 32%, JMJD2A Tudor inh -12%, G9a block -33%, PLK1 PBD inh -10% and BAZ2B inh -1%.
Screening CCOc1ccc(C2OCCC(C)O2)cc1OC (stereo not given) returned VDR inhibitor 1%, HP1b binding inh 0%[57 µM], JMJD2A Tudor inh 0% and PLK1 PBD inh -2%.
COc1ccc(S(=O)(=O)NC2CCSc3ccccc32)cc1OC (stereo not given) was read as VDR inhibitor 1%, HP1b binding inh 10%, JMJD2A Tudor inh -26%, G9a block 50µM*, PLK1 PBD inh -12% and BAZ2B inh 1%.
For CCOC(=O)CC[C@H](NC(=O)Cn1cnc2c(NCc3ccccc3)ncnc21)C(=O)OCC the results were VDR inhibitor -7%, HP1b binding inh 28%, JMJD2A Tudor inh -11% and PLK1 PBD inh -22%.
For CCCNCC(=O)Nc1cccc(S(=O)(=O)NC2=NCCCCC2)c1 the results were VDR inhibitor -17%, HP1b binding inh inconclusive, JMJD2A Tudor inh 1µM* and PLK1 PBD inh 0%.
Screening Cc1ccc(-c2csc3nc(C)n(N)c(=O)c23)o1 returned VDR inhibitor -5%, HP1b binding inh 1%, JMJD2A Tudor inh -22%, G9a block -36%[59 µM], PLK1 PBD inh -5% and BAZ2B inh -5%.
For O=C(ON=C1CCN(S(=O)(=O)c2ccccc2)CC1)c1ccc(F)cc1 the results were VDR inhibitor 11%, HP1b binding inh 17%, JMJD2A Tudor inh -2%, G9a block -10%[59 µM], PLK1 PBD inh -1% and BAZ2B inh 0%.
Screening CCN(CC)c1cc(C)nc2nc(-c3ccc(C)cc3)nn12 returned VDR inhibitor 1%, HP1b binding inh 16%, JMJD2A Tudor inh -20%, G9a block -10%[59 µM] and BAZ2B inh -10%.
Screening COc1ccc(N=C2S/C(=C\c3ccc(N4CCOCC4)o3)C(=O)N2CCc2c[nH]c3ccccc23)cc1 returned G9a block inconclusive and BAZ2B inh 40µM*.
Screening Cc1ccc(CCNC(=O)C2CCN(S(=O)(=O)c3ccc4c(c3)CCC(=O)N4)CC2)cc1 returned VDR inhibitor -18%, HP1b binding inh 64%, JMJD2A Tudor inh -10%, G9a block -9%, PLK1 PBD inh -4% and BAZ2B inh 9%.
CC1=CS(=O)(=O)CC1Sc1nc(C)n[nH]1 (stereo not given) was read as VDR inhibitor 9%, HP1b binding inh 31%, JMJD2A Tudor inh -8%, G9a block 50µM*, PLK1 PBD inh -11% and BAZ2B inh inconclusive.
CC(Oc1ccc(Br)cc1)C(=O)Nc1ccc(S(=O)(=O)N(C)C2CCN(C)CC2)cc1 (stereo not given) was read as VDR inhibitor -5%, HP1b binding inh 5%, JMJD2A Tudor inh -19%, G9a block 35µM*, PLK1 PBD inh 2% and BAZ2B inh 6%.
CC(=O)Oc1c(Sc2ccccc2[N+](=O)[O-])c(C)nn1C(C)(C)C was read as VDR inhibitor -28%, HP1b binding inh -18%, JMJD2A Tudor inh inconclusive, G9a block 45µM*, PLK1 PBD inh -27% and BAZ2B inh inconclusive.
For Cc1cc(C)cc(C(=O)NCC(=O)OCC(=O)Nc2cccnc2Cl)c1 the results were VDR inhibitor 4%, HP1b binding inh -18%, JMJD2A Tudor inh 10µM*, G9a block 5%, PLK1 PBD inh -13% and BAZ2B inh 3%.
`CCOC(=O)c1c(N)sc(C(=O)OC)c1C` gave VDR inhibitor -27%, HP1b binding inh -12%, JMJD2A Tudor inh -14%, PLK1 PBD inh 30µM* and BAZ2B inh -35%.
Cc1sc2ncn(CC(=O)N3CCN(c4ccccc4)CC3)c(=O)c2c1S(=O)(=O)N1CCN(c2ncccn2)CC1 was read as VDR inhibitor -7%, HP1b binding inh 24%, JMJD2A Tudor inh -13%, G9a block -43%[59 µM] and BAZ2B inh -2%.
CCOC(=O)/C(=N\Nc1ccccc1Cl)N1CC(C)OC(C)C1 (stereo not given) was read as VDR inhibitor -2%, HP1b binding inh 49%, JMJD2A Tudor inh -2%, G9a block 1%[59 µM], PLK1 PBD inh -2% and BAZ2B inh inconclusive.
Screening Cc1nc(C)c(C(=O)OCC(=O)NCCc2ccc(F)cc2)s1 returned VDR inhibitor -4%, HP1b binding inh 16%, JMJD2A Tudor inh -18%, G9a block 40µM*, PLK1 PBD inh -17% and BAZ2B inh 7%.

Screening data as filed in PubChem BioAssay.
